# Test results from PubChem BioAssay AID1159580 (chemical genetic matrix, 2015).
# The campaign covered roughly 5,500 compounds. About 2,000 (36%) were called active. Another 18% or so got no clear call; they are omitted. This is one part of the list. Unmarked numbers belong to inactive results. Cut-off read from the data, not from the text of the source: active = normalized growth mostly below about 0.91 (no sharp cut-off); inconclusive = no clear call, values can overlap the other calls; inactive = mostly above about 0.92.
# Assay: chemical genetic growth profiling, strain panel (AID 1159580);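 note: tested at 20 µM; growth read once vehicle control cultures reached saturation at 30 °C; 1 = growth at the plate median or of vehicle wells; lower values mean less growth of the strain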
# Settings: S. cerevisiae deletion strains, growth OD
compound,measurement,setting,value
C[C@@H]1O[C@@H](OC[C@H]2OC(Oc3c(-c4ccc(O)c(O)c4)oc4cc(O)cc(O)c4c3=O)[C@H](O)[C@@H](O)[C@@H]2O)[C@H](O)[C@H](O)[C@H]1O (stereo partly drawn),normalized growth,"locus YJL187C, strain SWE1, stronger effect = lower value",0.999
same,normalized growth,"locus YJR043C, strain POL32, stronger effect = lower value",1
same,normalized growth,"locus YJR066W, strain TOR1, stronger effect = lower value",1
same,normalized growth,"locus YJR075W, strain HOC1, stronger effect = lower value",1.02
same,normalized growth,"locus YKL009W, strain mrt4, stronger effect = lower value",1.11
same,normalized growth,"locus YKL068W, stronger effect = lower value",0.982
same,normalized growth,"locus YKL085W, strain MDH1 (second series), stronger effect = lower value",0.992
same,normalized growth,"locus YKL085W, strain MDH1, stronger effect = lower value",0.992
same,normalized growth,"locus YKL160W, strain elf1, stronger effect = lower value",0.976
same,normalized growth,"locus YKR001C, strain vps1, stronger effect = lower value",1.01
same,normalized growth,"locus YKR026C, strain gcn3, stronger effect = lower value",1
same,normalized growth,"locus YKR091W, strain srl3, stronger effect = lower value",0.996
same,normalized growth,"locus YLL001W, strain dnm1, stronger effect = lower value",0.942
same,normalized growth,"locus YLL026W, stronger effect = lower value",0.997
same,normalized growth,"locus YLL041C, strain sdh2, stronger effect = lower value",0.995
same,normalized growth,"locus YLR027C, strain aat2, stronger effect = lower value",1.01
same,normalized growth,"locus YLR039C, strain RIC1, stronger effect = lower value",0.979
same,normalized growth,"locus YLR058C, strain SHM2, stronger effect = lower value",1.03
same,normalized growth,"locus YLR102C, strain apc9, stronger effect = lower value",1
same,normalized growth,"locus YLR113W, strain HOG1, stronger effect = lower value",1.03
same,normalized growth,"locus YLR221C, strain rsa3, stronger effect = lower value",1.06
same,normalized growth,"locus YLR258W, strain gsy2, stronger effect = lower value",1.02
same,normalized growth,"locus YLR262C, strain YPT6 (second series), stronger effect = lower value",1.03
same,normalized growth,"locus YLR262C, strain YPT6, stronger effect = lower value",0.99
same,normalized growth,"locus YLR268W, strain sec22, stronger effect = lower value",0.977
same,normalized growth,"locus YLR320W, strain mms22, stronger effect = lower value",1.08
same,normalized growth,"locus YLR330W, strain CHS5, stronger effect = lower value",0.999
same,normalized growth,"locus YLR342W, strain FKS1 (second series), stronger effect = lower value",1
same,normalized growth,"locus YLR342W, strain FKS1, stronger effect = lower value",1.01
same,normalized growth,"locus YLR357W, strain rsc2, stronger effect = lower value",0.955
same,normalized growth,"locus YLR370C, strain arc18, stronger effect = lower value",1.01
same,normalized growth,"locus YLR371W, strain rom2, stronger effect = lower value",0.995
same,normalized growth,"locus YLR384C, strain iki3, stronger effect = lower value",0.993
same,normalized growth,"locus YLR418C, strain cdc73, stronger effect = lower value",1.03
same,normalized growth,"locus YML016C, strain PPZ1, stronger effect = lower value",1.01
same,normalized growth,"locus YML032C, strain rad52, stronger effect = lower value",1.03
same,normalized growth,"locus YML120C, strain ndi1, stronger effect = lower value",0.972
same,normalized growth,"locus YML124C, strain tub3, stronger effect = lower value",0.993
same,normalized growth,"locus YMR058W, strain fet3, stronger effect = lower value",0.881 (active)
same,normalized growth,"locus YMR078C, strain ctf18, stronger effect = lower value",0.999
same,normalized growth,"locus YMR125W, strain sto1, stronger effect = lower value",0.965
same,normalized growth,"locus YMR129W, stronger effect = lower value",1.01
same,normalized growth,"locus YMR205C, strain PFK2, stronger effect = lower value",1
same,normalized growth,"locus YMR223W, strain ubp8, stronger effect = lower value",1.01
same,normalized growth,"locus YMR231W, strain pep5, stronger effect = lower value",1
same,normalized growth,"locus YMR307W, strain GAS1, stronger effect = lower value",1.03
same,normalized growth,"locus YNL067W, strain RPL9B, stronger effect = lower value",1.01
same,normalized growth,"locus YNL071W, strain lat1, stronger effect = lower value",1.02
same,normalized growth,"locus YNL183C, strain NPR1, stronger effect = lower value",0.999
same,normalized growth,"locus YNL209W, strain ssb2, stronger effect = lower value",0.939
same,normalized growth,"locus YNL233W, strain BNI4, stronger effect = lower value",1.02
same,normalized growth,"locus YNL248C, strain rpa49, stronger effect = lower value",1.01
same,normalized growth,"locus YNL250W, strain rad50, stronger effect = lower value",0.963
same,normalized growth,"locus YNL271C, strain bni1, stronger effect = lower value",0.987
same,normalized growth,"locus YNL298W, strain CLA4, stronger effect = lower value",0.982
same,normalized growth,"locus YNL307C, strain MCK1, stronger effect = lower value",0.987
same,normalized growth,"locus YNL322C, strain KRE1 (second series), stronger effect = lower value",0.997
same,normalized growth,"locus YNL322C, strain KRE1, stronger effect = lower value",1.01
same,normalized growth,"locus YNR049C, strain mso1, stronger effect = lower value",0.998
same,normalized growth,"locus YNR052C, strain pop2, stronger effect = lower value",1.01
same,normalized growth,"locus YOL006C, strain TOP1, stronger effect = lower value",1.03
same,normalized growth,"locus YOL012C, strain htz1",0.939
same,normalized growth,"locus YOL147C, strain pex11, stronger effect = lower value",1
same,normalized growth,"locus YOR001W, strain rrp6, stronger effect = lower value",1.03
same,normalized growth,"locus YOR061W, strain CKA2, stronger effect = lower value",1.01
same,normalized growth,"locus YOR069W, strain VPS5, stronger effect = lower value",0.994
same,normalized growth,"locus YOR070C, strain gyp1, stronger effect = lower value",0.999
same,normalized growth,"locus YOR080W, strain dia2, stronger effect = lower value",1.01
same,normalized growth,"locus YOR083W, strain WHI5, stronger effect = lower value",0.97
same,normalized growth,"locus YOR106W, strain vam3, stronger effect = lower value",0.877
same,normalized growth,"locus YOR136W, strain idh2, stronger effect = lower value",0.99
same,normalized growth,"locus YOR144C, strain elg1, stronger effect = lower value",1.01
same,normalized growth,"locus YOR184W, strain ser1, stronger effect = lower value",1
same,normalized growth,"locus YOR231W, strain MKK1, stronger effect = lower value",1.05
same,normalized growth,"locus YOR265W, strain rbl2, stronger effect = lower value",1.01
same,normalized growth,"locus YOR270C, strain vph1, stronger effect = lower value",1
same,normalized growth,"locus YOR290C, strain snf2, stronger effect = lower value",0.959
same,normalized growth,"locus YOR316C, strain cot1, stronger effect = lower value",0.999
same,normalized growth,"locus YPL051W, strain arl3, stronger effect = lower value",0.971
same,normalized growth,"locus YPL078C, strain atp4, stronger effect = lower value",0.941
same,normalized growth,"locus YPL106C, strain sse1, stronger effect = lower value",0.999
same,normalized growth,"locus YPL240C, strain hsp82, stronger effect = lower value",1
same,normalized growth,"locus YPL256C, strain CLN2, stronger effect = lower value",1.09
same,normalized growth,"locus YPR119W, strain clb2, stronger effect = lower value",1
same,normalized growth,"locus YPR141C, strain kar3, stronger effect = lower value",0.994
same,normalized growth,"locus YPR163C, strain tif3, stronger effect = lower value",0.998
same,normalized growth,"locus YPR167C, strain met16, stronger effect = lower value",0.991
same,normalized growth,"strain wtn01, stronger effect = lower value",0.975
